# Results published in the supplement of paper PMC6555819.
# Key:
# Assay in all cases: PBM binding z-score (relative to random genomic background probes); higher = stronger binding; sequences stand for … in GC…GCGATTGACAGCGTAGAATGAAGG
# [1] = system: FXR:RXRa (NR concentration 270 nM, RXRa partner concentration 90 nM)
# Outline: (§1)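 Binding z-scores take random background probes as their reference. They come from custom Agilent 4×180K protein-binding microarrays incubated 1 h with ligand-free nuclear receptor dimers, with antibodies against each partner (one per run) detecting binding. Scanned fluorescence was regression-normalized.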
# [2] = system: LXRa:RXRa (NR concentration 270 nM, RXRa partner concentration 90 nM)
# Outline: as §1
# [3] = system: LXRa homodimer (NR concentration 270 nM)
# Outline: as §1
# [4] = system: LXRb:RXRa (NR concentration 270 nM, RXRa partner concentration 90 nM)
# Outline: as §1
# [5] = system: LXRb homodimer (NR concentration 270 nM)
# Outline: as §1
# [6] = system: PPARa:RXRa (NR concentration 270 nM, RXRa partner concentration 90 nM)
# Outline: as §1
# [7] = system: PPARg:RXRa (NR concentration 180 nM, RXRa partner concentration 90 nM)
# Outline: as §1
# [8] = system: PPARg:RXRa 270nM:90nM, anti-RXR (NR concentration 270 nM, RXRa partner concentration 90 nM)
# Outline: as §1
# [9] = system: PPARg:RXRa 30nM:10nM, anti-RXR (NR concentration 30 nM, RXRa partner concentration 10 nM)
# Outline: as §1
# [10] = system: PPARg:RXRa 90nM:30nM, anti-RXR (NR concentration 90 nM, RXRa partner concentration 30 nM)
# Outline: as §1
Sequence,PBM binding z-score [1],PBM binding z-score [2],PBM binding z-score [3],PBM binding z-score [4],PBM binding z-score [5],PBM binding z-score [6],PBM binding z-score [7],PBM binding z-score [8],PBM binding z-score [9],PBM binding z-score [10]
CAAACTAGGTCACGAAAGGTCAACGTCGAATGAC,7.41,7.98,7.42,7.06,2.11,6.81,10.6,8.8,7.57,9.28
CGAACTAGGTGACCAGGACAGTGAAGAGGTTGGA,-0.0348,-0.436,-0.313,-0.307,-0.898,2.67,3.98,3.34,1.03,1.94
ATATGAAGGTTAGGGTCATTCAGAAAGTAGGGAA,5.27,4.18,1.26,4.52,1.7,5.23,4,4.02,1.82,2.87
CGAACTAGGTCAATGGACAGTGAAAGGCGACGTA,3.01,1.85,-0.266,1.17,-0.604,4.39,6.92,6.17,3.76,5.61
CGAACTAGGTCAAAGGACAGTGAAAGGCGACGTA,4.11,2.54,0.0195,1.9,-0.588,5.72,10.1,8.6,8.13,9.66
ATATGTAGGTTAGGGTAATTCAGAAAGTAGGGAA,1.61,1.22,0.994,1.87,1.03,3.31,4.75,3.91,2.13,3.13
CGAACTAGGTCACCAGGACAGAGAAGAGGTTGGA,4.19,2.59,0.117,1.71,-0.205,5.15,8.52,7.02,4.71,6.65
CAATCTAGGTCACGAAAGGTCAAAGTCGAATGAC,7.83,8.36,8,7.57,3.05,6.84,10.7,8.68,7.62,9.02
TGTCAAAGCTCAAAGGTAACGTAAGTATCCACAC,0.08,-0.0986,-0.625,0.416,-0.838,1.04,1.25,1.81,0.686,1.43
CCTACTGGGCCACGAAAGGTAATTGATTCAGTGA,-0.128,-0.227,-0.337,-0.403,-0.777,1.1,1.63,1.38,-0.0637,0.669
CGAACTAGGTCACCAGGATAGTGAAGAGGTTGGA,4.03,2.47,0.115,1.87,-0.103,5.37,8.87,6.98,4.74,6.8
CGAACTAGGTAAAGGACAGTGAATCTCCGCACGC,-0.281,-0.379,-0.301,-0.788,-0.59,1.32,1.51,1.3,-0.0812,0.891
ATATGTAGGTTAGCTGGCGTCATTCAGACTAGGC,-0.167,0.0704,-0.277,-0.239,0.141,1.69,2.61,2.43,0.729,1.81
CAAAGTAGGTCAAGAGGTCAAAGTCCGCTTCCCG,7.25,6.52,6.36,5.69,2.34,6.74,10.3,8.87,7.55,9.17
ATATGTAGGTTAGGCTCATTCAGAAAGTAGGGAA,-0.281,-0.0164,-0.0399,0.129,0.223,2.21,2.96,2.43,0.952,1.84
AATACAGGGTCACTTGGCCAGAGTAGGTACGAAT,6.52,5.13,1.39,4.27,1.54,5.49,5.84,5.4,2.24,4.19
CGTCCAAGGTCAGAGAGGTCACTGAATGCCGAGT,6.61,5.79,4.5,5.36,0.485,5.61,4.58,5.36,1.92,4.08
CGAACTAGGTCAAAGGACAGTCAAAGGCGACGTA,4.15,2.73,-0.061,1.89,-0.231,5.68,10.2,8.68,8.42,9.11
GATACAGGGTCAGCTAGAGGGCAGAGTATGGAAA,4.97,3.61,0.31,3.04,-0.0711,4.5,4.11,3.6,0.823,2.38
ATATGTAGGTTAGGGTCATTAAGAAAGTAGGGAA,4.6,3.41,1.04,4.44,1.52,5.58,7.9,6.59,4.1,6.14
CCTCGGAGGACACCAGGAGGTCAGAGCTGCCAGA,1.2,1.69,0.739,1.12,-0.792,2.14,0.153,0.169,-0.691,-0.278
ATATGTAGGTTCGGGTCATTCAGAAAGTAGGGAA,3.32,2.84,1.01,3.38,1.52,4.37,4.22,4.12,1.6,3.34
TGAATGAAGTTAAAGATCAGGGAACGTGGCGTCG,-0.402,-0.168,-0.348,-0.389,-0.518,0.212,0.843,1.61,0.713,1.3
